This test in a line: qHTS profiling of the MIPE4 collection as inhibitors of Plasmodium falciparum (HB3) proliferation (AID 743347).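 Also: plate controls were DMSO vehicle wells for no effect and artemisinin wells for full effect.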 Conditions: P. falciparum HB3 in erythrocytes, SYBR Green DNA, 72 h; at 28.5 µM (top of the series) unless noted. An excerpt: Plasmodium falciparum is a virulent malarial parasite that kills 1-2 million people worldwide each year. Transmitted by mosquitoes, the sporozoite form of the parasite enters the blood stream to infect hepatocytes, where they become merozoites that infect red blood cells (erythrocytes). Within erythrocytes, merozoites begin a […] cycle of growth and division, after which the parasite is released to infect new red blood cells. Gametocytes, which form within erythrocytes as well, circulate in the bloodstream and are ingested by the mosquito, thereby completing the life cycle. To profile malarial isolates for differential chemical responses and to identify inhibitors of malarial growth, an assay that measures P. falciparum growth and replication within erythrocytes was employed. This assay uses a DNA binding fluorescent dye (SYBR Green) to detect parasite DNA following cell lysis. Because mature erythrocytes lack DNA, only Plasmodium-derived DNA is detected.
The SYBR Green viability assay was adapted from a method described previously (Plouffe et al., 2008). For screening 3 ul culture medium was dispensed into 1536 well black clear bottom plates (Aurora Biotechnologies) using a Multidrop Combi (Thermo Fisher Scientific Inc.), 23 nL compounds in DMSO were added by a pin tool (Kalypsys), and 5 ul of erythrocytes infected with P. falciparum (0.3% parasitemia, 2.5% hematocrit final concentration) were added. The plates were incubated at 37 C in a humidified incubator in 5% CO2 for 72 h, and 2 ul lysis buffer (20 mM Tris HCl, 10 mM EDTA, 0.16% saponin, 1.6% triton X, 10X SYBR Green I supplied as 10,000X […] by Invitrogen) was added to each well. The plates were mixed for 25 sec with gentle shaking and incubated overnight at room temperature in the dark. The following morning, fluorescence intensity at 485(14) nm excitation and 535(25) nm emission wavelengths was measured on an EnVision (Perkin Elmer) plate reader. Plate reads were normalized relative to the control inhibitor (0.29 uM artemisinin) and vehicle (DMSO) wells present on each plate and then corrected by an algorithm using vehicle-only control plates at the beginning and end of the compound plate stack.
The molecule `CNS(=O)(=O)CCc1ccc2[nH]cc(C3CCN(C)CC3)c2c1` registered a growth, % of control of 92.7%. As for `CCc1c2c(nc3ccc(OC(=O)N4CCC(N5CCCCC5)CC4)cc13)-c1cc3c(c(=O)n1C2)COC(=O)[C@]3(O)CC`, the figure is 71.1%; as for `Cc1nnc(NS(=O)(=O)c2ccc(N)cc2)s1`, 38.9%. As for `C1CCC(C(CC2CCCCN2)C2CCCCC2)CC1` (stereo not given), the figure is 1.94%; as for `C#CCN[C@@H]1CCc2ccccc21`, 103%; as for `Nc1nc(N)nc(-c2cc(Cl)ccc2Cl)n1`, 97.7%. Then `N[C@@H](Cc1ccc(O)c(O)c1)C(=O)O`, with 84%. The molecule `Nc1[nH]c(=O)ncc1F` came in with a growth, % of control of 699%. Then `CCC(C)(C)c1ccc(CC(C)CN2C[C@@H](C)O[C@@H](C)C2)cc1` (stereo not given in full), with 26.4%; and `CCC(=O)O[C@]1(C(=O)CCl)[C@@H](C)C[C@H]2[C@@H]3CCC4=CC(=O)C=C[C@]4(C)[C@@]3(F)[C@@H](O)C[C@@]21C`, with 8.53%. Then `N[C@@H](C(=O)N[C@@H]1C(=O)N2C(C(=O)O)=C(Cl)CS[C@H]12)c1ccccc1`, with 97.6%; and `C[C@@H]1CN(c2c(F)c(N)c3c(=O)c(C(=O)O)cn(C4CC4)c3c2F)C[C@H](C)N1`, with 72.3% [at 9.64 µM]. Then `Nc1nc(=S)c2[nH]cnc2[nH]1`, with 216%; and `NC1(c2ccc(-c3nc4ccn5c(=O)[nH]nc5c4cc3-c3ccccc3)cc2)CCC1`, with 8.07%; and `NC(=O)N1c2ccccc2CC(=O)c2ccccc21`, with 102%.

Consider `Cc1noc(NS(=O)(=O)c2ccc(N)cc2)c1C`, for which the growth, % of control came to 98.2%. Then `Cc1ncc([N+](=O)[O-])n1CCO`, with 85.1%; and `Cc1cccc(Nc2ccncc2S(=O)(=O)NC(=O)NC(C)C)c1`, with 95.2%. As for `COc1cc2c(Nc3ccc(Br)cc3F)ncnc2cc1OCC1CCN(C)CC1`, the figure is 3.4%; as for `CCN(CC)CCn1c(=O)c(Cc2ccc(OC)cc2)nc2ccccc21`, 149%. As for `CN1CCCC(n2nc(Cc3ccc(Cl)cc3)c3ccccc3c2=O)CC1` (stereo not given), the figure is 2.79%.

Molecule `COC(=O)Nc1nc2ccc(Sc3ccccc3)cc2[nH]1` came in with a growth, % of control of 102%. As for `COC(c1ccccc1)(c1ccccc1)[C@H](Oc1nc(C)cc(C)n1)C(=O)O`, the figure is 105%; as for `CN1CCN(c2c(F)cc3c(=O)c(C(=O)O)cn4c3c2OCN4C)CC1`, 73.2%; as for `CO[C@@]12[C@H](COC(N)=O)C3=C(C(=O)C(C)=C(N)C3=O)N1C[C@@H]1N[C@@H]12`, 2.97%. Take `Cc1ccc(S(=O)(=O)N[C@@H](Cc2ccccc2)C(=O)CCl)cc1`: the growth, % of control was found to be 84.3%. With `CCN1CCCC1CNC(=O)c1cc(S(N)(=O)=O)ccc1OC` (stereo not given), the growth, % of control was 70.9%. As for `O=c1cc(O)c(Cl)c[nH]1`, the figure is 21.5%.

`O=C(O)C1CCCN(CCC=C(c2ccccc2)c2ccccc2)C1` (stereo not given): the growth, % of control was 101%. As for `CC1=C(C(=O)O)N2C(=O)[C@@H](NC(=O)C(N)c3ccccc3)[C@H]2SC1` (stereo not given in full), the growth, % of control was 108%.

`CCCN[C@H]1CCc2nc(N)sc2C1` showed a growth, % of control of 6.99%. Then `CC(C)(C)NC(=O)[C@H]1CC[C@H]2[C@@H]3CC[C@H]4NC(=O)C=C[C@]4(C)[C@H]3CC[C@]12C`, with 72.9%; and `CN(C)CCc1c[nH]c2ccc(CS(=O)(=O)N3CCCC3)cc12`, with 70.4%; and `Nc1nc(N)c2nc(CNc3ccc(C(=O)NC(CCC(=O)O)C(=O)O)cc3)cnc2n1` (stereo not given), with 23.4%. As for `COc1ccc2cc3[n+](cc2c1OC)CCc1cc2c(cc1-3)OCO2`, the figure is 4.47%; as for `CC(C)OC(=O)C(C(=O)OC(C)C)=C1SC=CS1`, 91.6%; as for `CS(=O)(=O)c1ccc([C@@H](O)[C@@H](CO)NC(=O)C(Cl)Cl)cc1`, 56.8%.

`CNC(=O)c1cc(Oc2ccc(NC(=O)Nc3ccc(Cl)c(C(F)(F)F)c3)cc2)ccn1` came in with a growth, % of control of 12.2%.

Take `CC(C)Cn1cnc2c(N)nc3ccccc3c21`: the growth, % of control was determined as 58.5%. Then `CNC1CCCN(c2c(F)cc3c(=O)c(C(=O)O)cn(C4CC4)c3c2OC)C1` (stereo not given), with 22.8%.

Values taken from PubChem BioAssay (NCATS).
